# Many of the other results were omitted from the sample, so hits are more common in it than they were.
# Sm TGR block: qHTS Assay for the Inhibitors of Schistosoma Mansoni Peroxiredoxins | Schistosoma mansoni thioredoxin glutathione reductase (TGR), Q962Y6 | purified TGR, DTNB reduction, TNB absorbance 405 nm | Potency, µM (top dose mostly 114 µM), inactives show at the top dose activity change, negative = inhibition, most hits filed as inhibitors | hit rate 3% among 360,000; also: potency is read from the fitted curve at half-maximal effect; % is scaled to controls: 0 for no effect and ±100 for the full control effect; nearly all actives have a fitted effect of over 60% in size
#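 First, TGR (20 nM dispensed) and NADPH were mixed with compound. Second, a 15 min room-temperature incubation followed. Third, further NADPH and then DTNB were added to start the reaction. Finally, TNB absorbance was monitored kinetically.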
# Giardia FBPA inh: qHTS Assay for Inhibitors of Fructose-1,6-bisphosphate Aldolase from Giardia Lamblia | A8B2U2 | purified Giardia FBPA | Potency, µM (highest dose often 59.6 µM), for the others: top-dose activity, negative = inhibition, actives largely listed as inhibitors | hit rate 0.71% among 290,000; also: potency is read from the fitted curve at half-maximal effect; % is scaled to controls: 0 for no effect and ±100 for the full control effect; nearly all actives have a fitted effect of over 55% in size
# Target sequence (A8B2U2 whole entry, looked up): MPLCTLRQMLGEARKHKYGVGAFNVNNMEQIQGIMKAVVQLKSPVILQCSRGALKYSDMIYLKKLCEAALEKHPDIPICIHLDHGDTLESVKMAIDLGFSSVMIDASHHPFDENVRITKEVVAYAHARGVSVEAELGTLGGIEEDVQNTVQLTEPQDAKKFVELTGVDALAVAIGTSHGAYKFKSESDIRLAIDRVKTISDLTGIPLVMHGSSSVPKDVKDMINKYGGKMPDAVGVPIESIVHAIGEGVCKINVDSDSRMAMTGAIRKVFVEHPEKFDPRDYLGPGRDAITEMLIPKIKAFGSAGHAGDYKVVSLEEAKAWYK
#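 40 nM FBPA preincubated 10 min at RT with compound (up to 57.5 uM final), then substrate plus GAPDH/TPI/NAD/arsenate coupling and diaphorase/resazurin added. Fluorescence read after 20 min at RT, 525/598 nm.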
# Tb PYK inh: qHTS of Trypanosoma Brucei Inhibitors; TbPYK enzyme, Kinase-Glo Plus ATP luminescence, 45 min; hit rate 0.12% among 410,000; Potency, µM (titrated, usually from 76.8 µM), for inactives: top-dose activity, negative = inhibition, hits mostly inhibitors; AID 624173, 2012; also: potency is read from the fitted curve at half-maximal effect; % is scaled to controls: 0 for no effect and ±100 for the full control effect; nearly all actives have a fitted effect of over 50% in size
#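 T. brucei PYK with substrate was exposed to pin-transferred compounds across a concentration series, then started with 130 uM ADP (final). After 45 min at room temperature, Kinase-Glo Plus luminescence was read, normalized and curve-fitted.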
# LmPK inh: qHTS Assay for Inhibitors of Leishmania Mexicana Pyruvate Kinase (LmPK); purified LmPK, Kinase-Glo ATP luminescence, 1 h; Potency, µM (highest dose often 57.5 µM), without a hit: top-dose activity change, negative = inhibition, most hits filed as inhibitors; hit rate 0.37% among 290,000; AID 1721, 2009; also: potency is read from the fitted curve at half-maximal effect; % is scaled to controls: 0 for no effect and ±100 for the full control effect
#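 Kinase-Glo luminescence read after 1 h RT reaction of 0.1 nM LmPK with 0.5 mM PEP and 0.1 mM ADP. Activity scaled between uninhibited and enzyme-free controls.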
# Cycloheximide cs: Cycloheximide Counterscreen for Small Molecule Inhibitors of Shiga Toxin. AID 2314, 2010. hit rate 12% among 300,000. max response, %. cell reporter, cycloheximide protein synthesis inhibition counterscreen; in the data active = max response mostly above about 13%, no sharp cut-off; inactive = mostly below about 14%; also: read at 38.3 µM for the half of the compounds with a filed dose; 0% is about no effect
# Shiga inhibitor: A qHTS for Small Molecule Inhibitors of Shiga Toxin | hit rate 9.2% among 290,000 | inhibition, % at 38.7 µM | AID 2315, 2010 | Vero cells, Shiga toxin protein synthesis inhibition reporter; in the data active = inhibition mostly above about 28%, no sharp cut-off; inactive = mostly below about 43%; also: 0% is about no effect
# Active calls of the source: *; ? = inconclusive; · = not tested or not shown; [ ] = dose if it differs, or a comment. Unless noted, calls follow the shape of the dose curve; as a rule, active = well fitted curve in the direction sought with a large enough effect; inconclusive = small, poorly fitted or top-dose-only effect, or another doubt; inactive = no such curve, though single readings can be large; an effect the other way counts as inactive or inconclusive.
SMILES,Sm TGR block,Giardia FBPA inh,Tb PYK inh,LmPK inh,Cycloheximide cs,Shiga inhibitor
CCC(=O)N1CCc2nc(-c3ccccc3)sc2C1,-8.9%,-11.2%,4.0%,-1.6%,24.9*,69.4*
O=C1CC(c2ccco2)Sc2nc3ccccc3n21 (configuration not stated),50.1µM*,0.1%,-13.3%,-11.2%,35.8*,82.2*
COC(=O)c1ccc(CSc2nc3ccccc3c(=O)n2C)o1,44.7µM*,-7.8%,-7.9%,0.7%,-7.5,-5.2
CN1C(=O)NC(c2ccccc2)C2=C1CN(c1cccc(C(F)(F)F)c1)C2=O (configuration not stated),-12.0%,13.2%,3.8%,2.7%,-0.8,-12.5
O=C(Nc1ccc2nc(-c3ccco3)c(-c3ccco3)nc2c1)N1CCCCCC1,0.708µM*,?,?,0.7%,5.1,8.3
COc1ccc(NC(=O)CSc2nc(-c3cccs3)cc(C(F)(F)F)n2)c(OC)c1,4.4%,·,0.5%,·,·,·
CC(=O)Oc1ccc(N2C(=O)C3C4C=CC(CO)(O4)C3C2=O)cc1 (configuration not stated),0.891µM*,2.9%,?,6.7%,16.1,14.5
C=CCn1cccc(C(=O)Nc2ccc(C)cc2)c1=O,-11.3%,0.3%,7.1%,-5.6%,76.6*,102.0*
Cn1ncc(Cl)c1C(=O)Nc1ccc2c(c1)OCO2,1.1%,·,-8.3%,-5.5%,21.5*,47.2
O=C(CSc1nnc(CNC(=O)c2ccccc2F)o1)NC1CCCCC1,0.0%,·,0.8%,-11.7%,1.7,-2.5
O=S(=O)(c1cccc(-c2n[nH]c(=S)n2Cc2ccccc2)c1)N1CCOCC1,-14.7%,5.1%,?,-8.5%,-1.6,10.9
Cc1c(C(=O)NCCC2=CCCCC2)cccc1[N+](=O)[O-],-20.2%,·,1.9%,-3.8%,34.6*,94.0*
Cc1ccc(C(=O)C2=C(O)C(=O)N(CCCN3CCOCC3)C23C(=O)N(C)c2ccccc23)o1 (configuration not stated),17.9%,-4.7%,-9.3%,0.5%,-3.1,8.4
CCCN(CC(=O)Nc1ccccc1C)CC(=O)Nc1ccc(Br)cc1F,?,8.7%,0.4%,0.7%,-0.7,-1.6
CNC(=O)C1(C)C=CCN1C(=O)OC (configuration not stated),·,3.9%,·,·,·,·
Cc1cc(C(=O)Nc2ccc3c(c2)OCCO3)co1,-10.2%,-26.9%,-4.9%,-27.8%,57.2*,75.8*
Cc1ccc(OCC(=O)NCC2CCCO2)c(C)c1 (configuration not stated),8.2%,2.5%,2.2%,1.9%,39.4*,33.8
Clc1ccc(N2CCN(c3cnc4ccccc4n3)CC2)cc1,-2.8%,-8.4%,2.1%,-0.4%,18.6*,48.9*
CCC(=O)Nc1nc2ccc(S(C)(=O)=O)cc2s1,-10.4%,3.7%,1.6%,0.4%,14.0,24.9
Cc1cccc(-n2c(-c3csc(C(C)C)c3)n[nH]c2=S)c1,7.8%,16.5%,?,10µM*,12.9,21.9
Cc1ccc(NC(=O)C(=O)NCCCN2CCCC2=O)cc1,-2.5%,·,-4.9%,·,·,·
CCOC(=O)CCn1cnc2onc(-c3cc(OC)ccc3Cl)c2c1=O,0.7%,·,2.0%,·,·,·
Cc1ccc2oc(=O)n(CCCOc3ccccc3)c2c1,-18.7%,-4.1%,-12.3%,3.2%,34.9*,103.6*
C#CCOCCOCCOCCNc1nc(N2CCN(C(=O)CCCCCCCCCCNC(=O)[C@H]([C@@H](C)CC)n3cc(CCCCN=C(N)N)nn3)CC2)nc(N2CCN(C(=O)CCCCCCCCCCNC(=O)[C@H](CO)n3cc(CCCCCN)nn3)CC2)n1,44.7µM*,·,-0.2%,·,·,·
CN(c1ccccc1)S(=O)(=O)c1ccc(Cl)c(C(=O)Nc2nc3ccccc3[nH]2)c1,4.7%,21.4%,-13.3%,1.3%,-1.3,-3.0
O=C(O)C(Cc1ccccc1)Nc1ccc([N+](=O)[O-])cc1[N+](=O)[O-] (configuration not stated),-25.8%,-25.9%,-10.1%,7.1%,20.3*,32.4
Cc1cc(-c2ccc(S(=O)(=O)NCc3ccc(Cl)cc3)cc2)on1,·,·,1.6%,·,·,·
COc1ccc(C(C)=O)cc1COC(=O)CCNS(=O)(=O)c1ccc(C(C)=O)cc1,10µM*,·,-13.0%,-0.3%,-1.8,-0.9
CC1(C)S[C@@H]2[C@H](NC(=O)COc3ccccc3)C(=O)N2[C@H]1C(=O)O (tested in a mixture with another compound),·,-15.6%[21.7 µM],·,·,·,·
